Among the data in PubChem BioAssay AID1159506 (National Center for Advancing Translational Sciences (NCATS), 2015) are seed-corrected z-score values, retold here.

Over roughly 59,000 sequences, the read-out has its median near -0.00055; the lowest 2% begin near -2. The sample as a whole holds a higher share of the lowest values than the screen did.

This experiment in a line: Identification of proteins required for the processing of the EWS-FLI1 nascent transcript.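 Note: robust z of luciferase light less the median z of siRNAs with the same seed.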 Conditions: TC32 Ewing sarcoma NR0B1-luc vs CMV-luc (EWS-FLI1 target promoter against control promoter), 48 h; screened at 20 nM (by protocol). In outline: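 Genome-wide siRNA screen (Ambion v4.1, three siRNAs per gene, 20 nM final, RNAiMax) in Ewing sarcoma TC32 cells carrying NR0B1-promoter or CMV-promoter luciferase; OneGlo luciferase read 48 h post-transfection. Data normalized, z-score-MAD transformed and seed-adjusted.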
UAUUUCACGUCGAUAGAGC against TMEM106B: the seed-corrected z-score is -2.63.

UCGGUUGAAACAUUUGUGG against IPO11 registered a seed-corrected z-score of 0.941.

In the case of AUAGAAUCGAUGGAAGUCC against CAMK2A, the seed-corrected z-score was 0.247.

As for UAGUGUAAACAAGAAGUUG against ABHD10, the seed-corrected z-score is 0.996.

In the case of AAAGAUGCAACCAAUGCUC against CDK3, the seed-corrected z-score was -0.134.

With AAAUGGAAAUUCUCGAUGU against HTN1, the seed-corrected z-score is 0.36.

On to AAAGAUACAGGUUAAAGGC against HIST2H2BF, for which the seed-corrected z-score was -0.321.

With UUGGUGGAUAUACUCAAUC against EXO5, the seed-corrected z-score is -2.07.

UUGCUCACAAUAAAAUAGC against GPR89A gave a seed-corrected z-score of -0.56.

UCUGGUACAUUCGAUAGCG against PTGFRN: the seed-corrected z-score is 0.714.

Consider UAGGAAAUCAUCUCCCUCC against TMEM169, for which the seed-corrected z-score is -3.9.

For the sequence AACCGUUCCAUAUCAUCUC against BEX5, the seed-corrected z-score is 0.658.

Regarding UUUGAAAUUUGUCAGGUCU against PQLC2L, the seed-corrected z-score was -0.634.

In turn, UUACUGACAGUAUUUCACU against C10orf67 returned a seed-corrected z-score of -0.0381.

Take UCUGCUUUGUCUCUCAGCC against FAM92A1: the seed-corrected z-score is -2.84.

In turn, UCUGUAAACAGCUUGAUGA against GLP1R gave a seed-corrected z-score of -0.289.

Take UUCUGCUUCCGGUAAAUGC against SH3TC1: the seed-corrected z-score came out at -0.467.

Sequence UUCGGCACCAUUCACAGAG against FAM57A returned a seed-corrected z-score of 0.0703.

As to UGAUAUAUAACUUAGAUGG against VWA9, the seed-corrected z-score is -12.6.

Sequence UGCUGUAUCCUCUAUAUCC against RFX5 had a seed-corrected z-score of -0.0572.

Consider AAAGUGUCUAGCCCUAUGG against MESP1, for which the seed-corrected z-score was determined as 0.768.

Take UGAGGAUAAAGCGAAGAGC against VARS2: the seed-corrected z-score came out at 0.0595.

For the sequence UGCUCAAUCUGAUAGAUGG against TP63, the seed-corrected z-score is -0.257.

Turning to UGAAGUUCAGGUUCGUAAC against TBPL1, the seed-corrected z-score was -2.64.

The sequence UCCAAAUUUGAGUACAUCC against SNIP1 displayed a seed-corrected z-score of 0.505.

Regarding ACAGCAAGCAUUCAGAGUC against MMS19, the seed-corrected z-score came out at 0.146.

As to UUACUAACAUCUUCUCGUC against PKN2, the seed-corrected z-score is 0.115.

Turning to UUCCUGAGUUCUUUCGUCC against DYRK1B, the seed-corrected z-score is -0.484.

Turning to AAUUUAAUAGUGUUUGUGC against PLPP4, the seed-corrected z-score worked out at 0.11.

Sequence AAACAGUCCAUUAACUUCU against RBM38 had a seed-corrected z-score of 0.257.

Consider AUGGAGGUAAUGACGAUCA against UPK3B, for which the seed-corrected z-score was -2.86.

For UGCAUAAUAAGUCAUGUGG against DCN, the seed-corrected z-score came to -0.34.

In turn, AAGCGGAAAAUCUUGAUGC against SLC26A2 returned a seed-corrected z-score of 0.168.

In turn, UUCUGGUAUACGUGUUUCG against TNFSF8 displayed a seed-corrected z-score of 0.471.

As for UACUUUGUUAUAGGAUCUC against CWC22, the seed-corrected z-score was -0.653.

As to UAUUUUGCAAUAUCUUCUC against SLU7, the seed-corrected z-score stood at -0.229.

On to UGACGAAUCCCUGCUAUAG against TDRD5, for which the seed-corrected z-score was -0.0697.

On to UGAUGAUACACUGCAAGUC against IGSF3, for which the seed-corrected z-score is -2.96.

For the sequence UCUUAUUGAAAAUCUCAGC against NR1H4, the seed-corrected z-score was 0.518.

Regarding UUCUUUAUGCACAACUCCC against MYO1C, the seed-corrected z-score was -2.91.

In the case of UCUUCUUCACGAGUUGAGG against GPRC5A, the seed-corrected z-score is -0.133.

For the sequence UGAGUUUCAUCAUAGUCUG against BMX, the seed-corrected z-score was -4.87.

Sequence AAUAAAAAUGACAGUUUCC against BTN2A2 showed a seed-corrected z-score of 0.474.

AGCUUGGAGAGUUUAGCCC against SLC46A1 had a seed-corrected z-score of 0.256.

On to AUAUGCUUCACCUCUUUAC against SNTB2, for which the seed-corrected z-score is -2.92.

In turn, UGUAGGACAAGCGCUGCUG against DGCR6 displayed a seed-corrected z-score of -0.188.

For AAUGCUCCAAGACUGGAGG against PTCRA, the seed-corrected z-score amounted to -1.44.

Take UUACAUAUCACGUACAUCC against SENP8: the seed-corrected z-score was 0.448.

As for AAAUGUACCAAUACGUAGU against TMEM107, the seed-corrected z-score is -2.13.

For UAUUAUUGAUGCGACAUCC against CNGB3, the seed-corrected z-score came to 0.631.

Consider AAUCUUGUUAUGCUCAUGG against ZBTB47, for which the seed-corrected z-score was -0.317.

For the sequence AAACAGGAAGGUGCUAUCG against GALT, the seed-corrected z-score was -0.3.

With AUAUGUUCGACUAUCAUGG against KATNBL1, the seed-corrected z-score was -3.24.

On to AUUUAUUCCGGACACGUGG against GLI4, for which the seed-corrected z-score was -2.01.

For UCGUGUAAAACAACAUGCG against AGMO, the seed-corrected z-score is -0.652.

UGCUGGGUCAGAUGUCUCC against ARHGAP9: the seed-corrected z-score is 0.0212.

In the case of UCCGCAUGAACUCGUAGCU against PLEKHJ1, the seed-corrected z-score was 0.0613.

Take AAUUCCAUGAGGGCCUUCC against CDKN2AIPNLP1: the seed-corrected z-score was -2.53.

In turn, AAGGUAACCAGCUCGAUGG against RPL7AP27 yielded a seed-corrected z-score of -0.369.

On to UUCUGCAUCAUAAUUGUCG against ADPRHL1, for which the seed-corrected z-score was -0.679.

For the sequence UUUGUUUGCACCAGUUGUC against OTUD1, the seed-corrected z-score is 0.434.

Turning to UCACGUACAAGAGCACUCG against GRHL2, the seed-corrected z-score was 0.132.

Turning to AAGAGCAGUAUAGCCCUUG against FAM219B, the seed-corrected z-score is -2.73.

Consider AUUGUAACGGGUUUUGUUC against CHRNB4, for which the seed-corrected z-score was -0.325.

As to UUCCUUAGAAACUGCAUAC against JMY, the seed-corrected z-score was -0.827.

Take UUCCUUCUCAGGAUAGUGG against IYD: the seed-corrected z-score was 0.306.

Turning to UCGUUUCUGUGCUCCGUCC against PCP2, the seed-corrected z-score turned out to be 0.0855.

The sequence AUAGAUCCUAAAGAACUGG against GPR141 showed a seed-corrected z-score of -0.531.

For the sequence AAUGCUAUAAAAUCCGUGG against C11orf95, the seed-corrected z-score is 0.671.

UCUGCUUGGAAAUAUCUCG against GRSF1: the seed-corrected z-score was -4.11.

UGCGUGUCUUCUUUAACCU against FAM174B: the seed-corrected z-score is -0.0387.

As to UUUGCAGCCUCGGUUAUAG against PWWP2B, the seed-corrected z-score was 0.352.

Take UUCUCGAUCAAGAGCAUCC against SPEF2: the seed-corrected z-score is -12.2.

As to UGAAUGCUGAGAACUGUGC against PAPPA2, the seed-corrected z-score is -0.138.

Consider UAUAGUGAAGAGAUAUGCC against ADGRL2, for which the seed-corrected z-score was 0.229.

UGAUAUUUUGGUGCGUUGU against FBXO45: the seed-corrected z-score was 0.68.

For the sequence UACGAUCAAAGGUUGAUUC against ATF7IP, the seed-corrected z-score is -4.54.

Consider UGAAGAUCCAGCAAGUAUC against 6-Mar, for which the seed-corrected z-score was 0.65.

Turning to UAGGAGCAGAGGAAUCUUC against SLC35F4, the seed-corrected z-score was 0.0717.

As to AACUCUAUUCAUGAGCUCG against ANGPTL5, the seed-corrected z-score is 0.0468.

In the case of UCAGUUCUUGCAGUGCACC against FAM212B, the seed-corrected z-score came out at -0.229.

Take UUAUUUAUUGCCGCUCAGG against SFTA2: the seed-corrected z-score was -2.64.

As to ACUGGAUUAACAUCAUCUG against SDHAF4, the seed-corrected z-score was -0.445.

For UAUAGUUACAUGACUGCUG against SNU13, the seed-corrected z-score was -6.52.

As to UUGGGUGCGAUCUGCAGAC against LINC00304, the seed-corrected z-score came to -0.536.
